Experimental findings from ChEMBL document CHEMBL2218924, “A broad activity screen in support of a chemogenomic map for kinase signalling research and drug discovery” (Biochem J, 2013) are described below.

Structures are written as SMILES.

The target in experiment [1] is T1, Ephrin type-A receptor 3 (Homo sapiens) (UniProt P29320).
T1 sequence (whole entry): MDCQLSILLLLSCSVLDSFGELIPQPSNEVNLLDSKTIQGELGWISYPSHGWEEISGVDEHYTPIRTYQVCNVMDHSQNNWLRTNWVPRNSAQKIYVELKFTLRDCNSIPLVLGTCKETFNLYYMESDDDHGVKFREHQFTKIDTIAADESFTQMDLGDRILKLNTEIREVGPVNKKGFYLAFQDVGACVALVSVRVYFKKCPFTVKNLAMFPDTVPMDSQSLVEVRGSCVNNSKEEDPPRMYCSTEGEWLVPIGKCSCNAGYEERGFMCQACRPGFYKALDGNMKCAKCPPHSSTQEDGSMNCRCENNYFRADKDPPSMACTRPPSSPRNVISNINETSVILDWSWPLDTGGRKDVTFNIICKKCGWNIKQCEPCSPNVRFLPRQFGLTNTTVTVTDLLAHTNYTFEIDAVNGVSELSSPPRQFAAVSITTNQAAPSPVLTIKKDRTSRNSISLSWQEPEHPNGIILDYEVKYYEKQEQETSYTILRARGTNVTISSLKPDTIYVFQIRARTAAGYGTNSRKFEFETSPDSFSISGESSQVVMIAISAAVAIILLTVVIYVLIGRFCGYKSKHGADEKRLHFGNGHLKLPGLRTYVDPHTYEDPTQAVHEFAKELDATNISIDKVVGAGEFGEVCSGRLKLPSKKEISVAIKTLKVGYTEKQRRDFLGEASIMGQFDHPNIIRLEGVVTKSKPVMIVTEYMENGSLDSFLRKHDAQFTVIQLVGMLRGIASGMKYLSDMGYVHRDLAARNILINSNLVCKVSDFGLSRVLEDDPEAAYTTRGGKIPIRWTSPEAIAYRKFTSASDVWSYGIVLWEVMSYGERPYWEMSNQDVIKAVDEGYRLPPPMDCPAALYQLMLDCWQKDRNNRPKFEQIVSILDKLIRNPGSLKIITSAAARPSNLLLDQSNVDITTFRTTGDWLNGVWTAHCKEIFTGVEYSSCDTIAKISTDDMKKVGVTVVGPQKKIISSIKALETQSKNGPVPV
The following applies: at 10 µM.

Experiment [2] concerns the target Ephrin type-A receptor 4 (Homo sapiens) (UniProt P54764). The note with it: at 1 µM.
For experiment [3] the target is unchanged. The note with it: at 10 µM.
In experiment [4] the target is Ephrin type-A receptor 5 (Homo sapiens) (UniProt P54756). The following applies: at 1 µM.
Sequence of Ephrin type-A receptor 5 (Homo sapiens) (P54756 whole entry): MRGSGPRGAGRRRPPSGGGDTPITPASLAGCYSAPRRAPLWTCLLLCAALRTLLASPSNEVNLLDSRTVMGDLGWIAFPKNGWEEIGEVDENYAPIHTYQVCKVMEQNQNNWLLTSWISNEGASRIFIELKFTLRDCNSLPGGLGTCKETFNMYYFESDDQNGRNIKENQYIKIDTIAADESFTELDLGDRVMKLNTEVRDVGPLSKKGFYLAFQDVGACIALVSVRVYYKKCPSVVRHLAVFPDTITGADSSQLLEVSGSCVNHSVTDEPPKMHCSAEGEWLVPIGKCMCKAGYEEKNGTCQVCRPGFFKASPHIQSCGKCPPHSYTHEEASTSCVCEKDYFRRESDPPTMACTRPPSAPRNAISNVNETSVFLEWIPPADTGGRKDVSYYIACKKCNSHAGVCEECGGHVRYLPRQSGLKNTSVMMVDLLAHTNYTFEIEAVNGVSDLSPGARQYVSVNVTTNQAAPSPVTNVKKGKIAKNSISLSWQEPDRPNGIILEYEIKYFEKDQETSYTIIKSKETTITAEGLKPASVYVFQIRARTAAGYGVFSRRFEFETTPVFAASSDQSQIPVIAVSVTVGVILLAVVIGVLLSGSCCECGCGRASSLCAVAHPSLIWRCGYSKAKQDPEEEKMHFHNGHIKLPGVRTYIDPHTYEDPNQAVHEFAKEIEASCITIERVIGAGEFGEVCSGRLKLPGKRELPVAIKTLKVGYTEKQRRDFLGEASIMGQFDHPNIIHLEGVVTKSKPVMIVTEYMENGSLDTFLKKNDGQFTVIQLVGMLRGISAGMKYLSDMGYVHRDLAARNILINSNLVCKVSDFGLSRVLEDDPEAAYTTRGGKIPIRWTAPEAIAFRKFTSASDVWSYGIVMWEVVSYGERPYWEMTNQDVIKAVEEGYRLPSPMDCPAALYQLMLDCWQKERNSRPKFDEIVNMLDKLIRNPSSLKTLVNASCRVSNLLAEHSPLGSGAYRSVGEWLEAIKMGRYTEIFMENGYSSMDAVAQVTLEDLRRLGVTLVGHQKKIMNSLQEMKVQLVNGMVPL
For experiment [5] the target is unchanged. The note with it: at 10 µM.
Experiment [6] deals with Ephrin type-A receptor 7 (Homo sapiens) (UniProt Q15375). The note with it: at 1 µM.
Sequence of Ephrin type-A receptor 7 (Homo sapiens) (Q15375 28-998 limits assumed): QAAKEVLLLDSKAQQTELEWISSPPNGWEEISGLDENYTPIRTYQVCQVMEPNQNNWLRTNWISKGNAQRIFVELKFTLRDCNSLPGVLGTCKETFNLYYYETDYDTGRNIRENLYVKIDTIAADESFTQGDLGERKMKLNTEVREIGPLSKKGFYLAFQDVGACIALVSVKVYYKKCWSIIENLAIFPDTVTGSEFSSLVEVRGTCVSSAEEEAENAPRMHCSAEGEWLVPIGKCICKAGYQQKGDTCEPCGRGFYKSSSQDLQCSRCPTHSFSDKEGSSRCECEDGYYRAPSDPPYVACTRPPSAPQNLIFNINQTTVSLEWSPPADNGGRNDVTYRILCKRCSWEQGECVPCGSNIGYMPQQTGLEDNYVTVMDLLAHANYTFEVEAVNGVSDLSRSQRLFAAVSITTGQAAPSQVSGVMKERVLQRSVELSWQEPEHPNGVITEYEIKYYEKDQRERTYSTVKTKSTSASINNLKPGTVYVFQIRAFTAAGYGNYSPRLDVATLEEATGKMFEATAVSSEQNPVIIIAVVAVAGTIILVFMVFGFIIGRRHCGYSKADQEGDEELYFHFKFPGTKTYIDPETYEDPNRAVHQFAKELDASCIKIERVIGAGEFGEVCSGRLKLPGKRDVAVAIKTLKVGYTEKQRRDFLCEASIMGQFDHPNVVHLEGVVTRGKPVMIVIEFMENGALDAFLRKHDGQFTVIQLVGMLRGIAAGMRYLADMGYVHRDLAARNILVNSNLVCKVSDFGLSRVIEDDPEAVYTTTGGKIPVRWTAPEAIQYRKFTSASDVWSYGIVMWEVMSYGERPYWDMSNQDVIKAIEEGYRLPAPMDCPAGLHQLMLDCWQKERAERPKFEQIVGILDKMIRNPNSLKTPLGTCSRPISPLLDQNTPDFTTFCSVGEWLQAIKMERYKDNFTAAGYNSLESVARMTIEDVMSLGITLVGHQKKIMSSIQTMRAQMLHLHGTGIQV
Experiment [7] shares this target. The following applies: at 10 µM.
Experiment [8] concerns the target T2, Ephrin type-A receptor 8 (Homo sapiens) (UniProt P29322).
T2 sequence (whole entry): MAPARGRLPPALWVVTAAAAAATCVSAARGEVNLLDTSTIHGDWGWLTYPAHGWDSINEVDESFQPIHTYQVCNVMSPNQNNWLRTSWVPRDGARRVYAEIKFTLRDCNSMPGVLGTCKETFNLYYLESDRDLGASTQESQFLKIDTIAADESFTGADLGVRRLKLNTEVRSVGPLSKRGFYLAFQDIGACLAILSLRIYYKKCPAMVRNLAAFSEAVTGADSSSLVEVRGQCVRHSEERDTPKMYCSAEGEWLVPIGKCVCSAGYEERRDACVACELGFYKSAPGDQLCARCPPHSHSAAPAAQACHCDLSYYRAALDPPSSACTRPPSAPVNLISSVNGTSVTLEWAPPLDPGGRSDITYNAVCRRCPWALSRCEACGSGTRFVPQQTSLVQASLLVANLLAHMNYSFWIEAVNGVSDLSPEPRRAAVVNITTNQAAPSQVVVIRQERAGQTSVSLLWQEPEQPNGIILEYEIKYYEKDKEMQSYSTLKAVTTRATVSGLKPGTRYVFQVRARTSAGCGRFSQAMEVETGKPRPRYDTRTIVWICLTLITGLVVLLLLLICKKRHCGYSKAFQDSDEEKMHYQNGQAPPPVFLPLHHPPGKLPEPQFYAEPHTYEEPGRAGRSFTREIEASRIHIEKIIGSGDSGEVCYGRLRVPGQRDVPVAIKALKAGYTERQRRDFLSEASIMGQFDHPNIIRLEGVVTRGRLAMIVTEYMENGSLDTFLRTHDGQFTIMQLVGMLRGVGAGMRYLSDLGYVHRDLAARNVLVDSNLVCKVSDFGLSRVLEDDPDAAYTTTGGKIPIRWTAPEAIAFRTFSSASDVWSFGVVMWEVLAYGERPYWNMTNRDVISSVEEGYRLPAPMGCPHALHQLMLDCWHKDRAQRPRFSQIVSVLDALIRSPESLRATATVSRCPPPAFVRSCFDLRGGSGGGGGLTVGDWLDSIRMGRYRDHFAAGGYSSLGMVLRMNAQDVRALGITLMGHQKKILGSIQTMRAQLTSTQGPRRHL
The following applies: at 1 µM.

Experiment [9] concerns the target T2, Ephrin type-A receptor 8 (Homo sapiens). The note with it: at 10 µM.
The target in experiment [10] is T3, Ephrin type-B receptor 1 (Homo sapiens) (UniProt P54762).
T3 sequence (whole entry): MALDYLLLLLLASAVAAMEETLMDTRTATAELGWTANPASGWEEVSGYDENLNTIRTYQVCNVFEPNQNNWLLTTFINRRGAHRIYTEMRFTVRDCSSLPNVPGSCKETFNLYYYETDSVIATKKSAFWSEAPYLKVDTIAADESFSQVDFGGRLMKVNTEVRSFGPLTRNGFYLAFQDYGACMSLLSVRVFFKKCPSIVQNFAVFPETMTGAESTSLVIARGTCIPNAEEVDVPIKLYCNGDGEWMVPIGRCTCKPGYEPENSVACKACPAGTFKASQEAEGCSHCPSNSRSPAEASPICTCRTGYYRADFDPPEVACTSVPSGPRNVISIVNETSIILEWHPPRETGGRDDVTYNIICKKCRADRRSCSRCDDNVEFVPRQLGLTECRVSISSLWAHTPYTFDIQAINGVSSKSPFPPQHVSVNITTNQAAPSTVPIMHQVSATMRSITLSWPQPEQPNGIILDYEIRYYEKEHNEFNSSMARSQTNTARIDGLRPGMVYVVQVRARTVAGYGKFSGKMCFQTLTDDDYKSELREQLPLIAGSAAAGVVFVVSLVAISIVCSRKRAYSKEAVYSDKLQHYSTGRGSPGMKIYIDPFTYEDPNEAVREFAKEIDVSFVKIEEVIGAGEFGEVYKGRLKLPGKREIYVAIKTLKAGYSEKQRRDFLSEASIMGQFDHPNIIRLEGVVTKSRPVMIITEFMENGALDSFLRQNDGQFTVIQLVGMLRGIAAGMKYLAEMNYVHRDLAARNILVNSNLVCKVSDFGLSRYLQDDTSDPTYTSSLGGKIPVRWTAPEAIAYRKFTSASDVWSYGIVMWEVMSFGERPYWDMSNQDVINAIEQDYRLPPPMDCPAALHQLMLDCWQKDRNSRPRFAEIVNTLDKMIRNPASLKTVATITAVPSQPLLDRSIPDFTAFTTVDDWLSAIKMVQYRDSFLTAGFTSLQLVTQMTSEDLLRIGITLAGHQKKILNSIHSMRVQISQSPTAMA
The note with it: at 1 µM.

For orientation: residual activity means the signal under treatment as a percentage of the control signal.

Sequence of Ephrin type-A receptor 4 (Homo sapiens) (P54764 whole entry): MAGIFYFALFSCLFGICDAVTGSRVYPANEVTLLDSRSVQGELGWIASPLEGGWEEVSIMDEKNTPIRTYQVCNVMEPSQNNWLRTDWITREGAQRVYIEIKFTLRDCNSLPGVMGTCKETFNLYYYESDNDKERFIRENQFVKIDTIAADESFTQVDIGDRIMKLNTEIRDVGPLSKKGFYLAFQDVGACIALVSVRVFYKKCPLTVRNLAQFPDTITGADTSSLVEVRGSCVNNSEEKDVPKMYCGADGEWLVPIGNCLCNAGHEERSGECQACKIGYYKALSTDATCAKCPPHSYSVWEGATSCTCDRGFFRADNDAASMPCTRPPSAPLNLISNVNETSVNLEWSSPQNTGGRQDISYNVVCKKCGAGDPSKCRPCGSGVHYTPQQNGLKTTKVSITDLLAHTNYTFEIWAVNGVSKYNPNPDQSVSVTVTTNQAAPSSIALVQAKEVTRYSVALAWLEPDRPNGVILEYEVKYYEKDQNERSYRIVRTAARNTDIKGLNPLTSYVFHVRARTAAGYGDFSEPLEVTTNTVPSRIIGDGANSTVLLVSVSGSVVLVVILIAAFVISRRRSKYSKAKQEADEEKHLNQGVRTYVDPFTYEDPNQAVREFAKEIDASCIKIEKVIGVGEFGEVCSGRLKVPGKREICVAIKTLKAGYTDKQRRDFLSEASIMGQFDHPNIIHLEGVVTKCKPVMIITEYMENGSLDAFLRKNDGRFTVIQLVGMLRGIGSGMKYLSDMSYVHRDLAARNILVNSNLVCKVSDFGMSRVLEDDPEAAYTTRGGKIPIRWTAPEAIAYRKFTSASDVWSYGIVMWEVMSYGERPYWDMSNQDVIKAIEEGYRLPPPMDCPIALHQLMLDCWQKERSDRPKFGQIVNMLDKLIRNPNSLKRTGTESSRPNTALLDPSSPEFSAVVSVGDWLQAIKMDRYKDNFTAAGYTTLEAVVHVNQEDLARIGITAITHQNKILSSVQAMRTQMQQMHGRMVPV

With `Cc1ccc(NC2=CC(=O)c3sc(C)nc3C2=O)cc1`, the residual activity is 97% in experiment [1]; 101% in experiment [2]; 112% in [3]; 110% in experiment [4]; 100% in experiment [5]; 90% in experiment [6]. Also, the residual activity in [7] stood at 83%; in [8] it was 89%; in experiment [9], 96%; in experiment [10], 81%.
